HCMV inh: human cytomegalovirus inhibition | HFF cells, HCMV-luciferase reporter, 72 h; active compounds read low | activity change, negative = inhibition, % at 57.5 µM | actives 4.5% (n = 410,000); in the data active = activity change below about -60%; inconclusive = no clear call, values can overlap the other calls; inactive = above about -39%
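Screen run at 2 compound doses on HFFs infected with reporter HCMV, MOI 1 PFU/cell. Luciferase activity from cell lysates at 72 h post infection gave inhibition relative to buffer-only and Salinomycin wells.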
HCV inh: inhibitors of hepatitis C virus infection; Potency, µM (top dose mostly 41.8 µM), actives largely listed as inhibitors; Huh7.5.1 HCVcc-Cre infection, luciferase reporter, 44 h; actives 3.4% (n = 340,000); AID 651820; active = well fitted inhibition curve with a large enough effect; inconclusive = small, poorly fitted or top-dose-only effect, or another doubt; inactive = no such curve, though single readings can be large or run the other way
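HCVcc-Cre virus at an moi near 0.5 was added right after compound to cells cultured 4 h from seeding (1,000 cells/well). Luciferase activity was determined 44 h later, 15 min after substrate addition at RT.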
MARV entry inh: inhibitors of Marburg virus binding or cell entry; Marburg virus pseudotyped entry inhibition, cell reporter; Potency, µM (top dose mostly 37.8 µM), usual class: inhibitors; actives 1.8% (n = 300,000); AID 540276; calls by dose curve; tested in HEK293 cells
FMDV inh: blocks foot and mouth disease virus; actives 1.2% (n = 410,000); AID 1159524; Potency, µM (highest dose often 57.9 µM), most hits filed as inhibitors; FMDV antiviral cell-based qHTS; calls by dose curve; tested in HEK293T cells; note: read-out not given here; nearly all actives have a fitted effect of over 45% in size
Lassa entry inh: blocks Lassa virus binding to or entry into cells. Lassa virus pseudotype entry inhibition, cell reporter. Potency, µM (doses to about 37.9 µM), actives largely listed as inhibitors. actives 1.2% (n = 300,000); calls by dose curve; tested in HEK293 cells; note: nearly all actives have a fitted effect of over 50% in size
Large screens that a line does not name were inactive. Hits are enriched below; roughly 7.9% of the tested compounds scored in any of these assays.

CCc1c(C(C)=O)oc2ccc3c(C)cc(=O)oc3c12	HCMV inh inconclusive, HCV inh inconclusive
Cc1cccc(Cn2ncc(Cl)c(Cl)c2=O)c1	HCMV inh -94, HCV inh 3.5µM, MARV entry inh inconclusive, FMDV inh inconclusive, Lassa entry inh inconclusive
C=Cn1cc[n+](CC(=O)c2ccc(Cl)c(Cl)c2)c1	none (no result: MARV entry inh, Lassa entry inh)
CCn1cc(C(=O)NCc2ccc(C)cc2)c(=O)c2cc(S(=O)(=O)N3CCCCCC3)ccc21	Lassa entry inh 6.31µM (no result: HCV inh, MARV entry inh)
Cc1csc(N/N=C/c2ccc([N+](=O)[O-])cc2)n1	MARV entry inh inconclusive
COc1ccc2sc(N(CCN(C)C)C(=O)c3ccc4ccccc4c3)nc2c1	none (no result: MARV entry inh, Lassa entry inh)
CC(=O)Nc1ccc(S(=O)(=O)Nc2cccc(-c3ccc(N4CCC(C)CC4)nn3)c2)cc1	FMDV inh inconclusive, Lassa entry inh 11µM (no result: HCV inh, MARV entry inh)
CSc1nc(C2CC2)cc(-c2cccs2)c1C#N	HCMV inh -102, HCV inh 11µM (no result: FMDV inh)
Cc1ccsc1/C=N/NC(=O)CNC(=O)c1ccccc1	HCV inh inconclusive (no result: MARV entry inh, Lassa entry inh)
c1ccc(-c2csc(=Nc3cccnc3)n2CC2CCCO2)cc1 (stereo not drawn)	MARV entry inh inconclusive
CNS(=O)(=O)c1cccc(C(=O)OCC(=O)c2cc(C)n(-c3ccc4c(c3)OCO4)c2C)c1	none
Cc1ccc(CSCC(=O)Nc2ccccc2C(=O)O)cc1	HCMV inh -79 (no result: MARV entry inh, Lassa entry inh)
O=C1/C(=C/c2ccc(N3CCOCC3)o2)SC(=Nc2ccccc2)N1CCc1c[nH]c2ccccc12	HCV inh 3.2µM, MARV entry inh inconclusive, Lassa entry inh 7.1µM (no result: HCMV inh)
CS(=O)(=O)c1ccc(C(=O)OCC(=O)N2CCCc3ccccc32)cc1	none
COc1ccccc1Cn1c(SCC(=O)C(C)(C)C)nc2ccccc2c1=O	Lassa entry inh inconclusive (no result: HCV inh, MARV entry inh)
COCC(=O)O[C@]1(CCN(C)CCCc2nc3ccccc3[nH]2)CCc2cc(F)ccc2[C@@H]1C(C)C	HCMV inh -98, HCV inh inconclusive, MARV entry inh 7.3µM, FMDV inh inconclusive, Lassa entry inh 5.2µM
Cc1nn(-c2ccccc2)c(N2CCCC2)c1/C=N/NC(=O)c1cc(-c2ccccc2)nc2ccccc12	HCV inh inconclusive, MARV entry inh inconclusive, FMDV inh inconclusive
FC(F)Oc1ccc(NC(=S)NNc2ccnc3cc(Cl)ccc23)cc1	HCMV inh -88, HCV inh 4µM, MARV entry inh 11µM, FMDV inh inconclusive, Lassa entry inh inconclusive
CC(C)C[C@H]1CNC(=S)N1CC1CCCN1C[C@H](Cc1ccc(O)cc1)N1C[C@H](Cc2ccccc2)N(CC2CCCCC2)C1=S (stereo partly drawn)	HCMV inh -62, HCV inh 11µM (no result: MARV entry inh, Lassa entry inh)
COC(=O)c1ccc(NC(=O)C(=O)NCC(c2cccnc2)N2CCc3ccccc32)cc1 (stereo not drawn)	FMDV inh 11µM (no result: HCV inh, MARV entry inh)
CCOc1ncccc1C(=O)N1CCN(S(=O)(=O)c2cccs2)CC1	none (no result: MARV entry inh, Lassa entry inh)
CCCCCNC(=O)C(=O)C(=O)c1cc(OC)c(OC)c(OC)c1	none (no result: HCV inh, MARV entry inh, FMDV inh, Lassa entry inh)
COc1ccc(C(O)c2cnc(C)n2Cc2ccccc2)cc1 (stereo not drawn)	none (no result: HCV inh, MARV entry inh, Lassa entry inh)
COc1cc2c3c(n(C)c(=O)c2cc1OC)-c1cc2c(cc1C3=O)OCO2	HCV inh inconclusive, MARV entry inh 0.56µM, Lassa entry inh inconclusive (no result: HCMV inh)
COc1ccc(C(C(=O)NC2CCCC2)N(C(=O)c2ccoc2C)c2ccc(C)cc2)cc1 (stereo not drawn)	HCMV inh inconclusive, Lassa entry inh inconclusive
COc1cc(/C=C(/C#N)C(=O)Nc2ccccc2)ccc1OCc1ccc(C(=O)O)cc1	HCMV inh inconclusive (no result: MARV entry inh, Lassa entry inh)
O=C(Nc1ccccc1)N1CCCC2(CCN(C(=O)c3cc(C(F)(F)F)cc(C(F)(F)F)c3)CC2)C1	none (no result: HCMV inh, HCV inh, MARV entry inh, Lassa entry inh)
CC(C)(C)c1ccc(-n2nc(C#N)c(Cl)cc2=O)cc1	HCMV inh -100.5, HCV inh inconclusive, MARV entry inh inconclusive, FMDV inh 12.6µM, Lassa entry inh inconclusive
C=CCn1c(C)cc(C(=O)Cn2c(C(C)O)nc3ccccc32)c1C (stereo not drawn)	HCMV inh -66, FMDV inh inconclusive
COc1ccc(C2=C(C)C(N3CCC(C(=O)NCc4ccco4)CC3)=NS2(=O)=O)cc1	Lassa entry inh inconclusive (no result: HCV inh, MARV entry inh)
CCCCCCOc1ccc(NC(=O)CC2C(=O)N(CC)C(=S)N2Cc2ccco2)cc1 (stereo not drawn)	HCMV inh -90.2, HCV inh inconclusive, MARV entry inh inconclusive, Lassa entry inh inconclusive
Cc1ccc(-c2cnn(-c3cccc(C(F)(F)F)c3)c2N)cc1	HCV inh 11µM
CCN(CC)S(=O)(=O)c1ccc(C(=O)NCCSc2c[nH]c3ccccc23)cc1	HCV inh inconclusive, Lassa entry inh 26µM
COc1cc(OC)c(C2Nc3ccccc3-c3nnc(SCc4ccccc4)nc3O2)cc1OC (stereo not drawn)	none (no result: HCV inh)
Cc1cc2c(N=O)c(NO)ccc2[nH]1	HCV inh inconclusive, MARV entry inh 1.4µM, Lassa entry inh inconclusive (no result: HCMV inh)
O=C(c1ccccc1)c1ccc2nc(N3CCN(c4ccc(F)cc4)CC3)c3nncn3c2c1	HCMV inh -66.7, Lassa entry inh inconclusive (no result: HCV inh)
Cc1ccc([N+](=O)[O-])c2cccnc12	none
CC1CCN(S(=O)(=O)c2ccc3[nH]ccc3c2)CC1	HCMV inh -94 (no result: HCV inh, MARV entry inh)
COc1ccc(NC(=S)Nc2nc(CC(=O)Nc3ccccc3OC)cs2)cc1	HCMV inh inconclusive, HCV inh 32µM, MARV entry inh inconclusive, FMDV inh 22µM, Lassa entry inh inconclusive
CCOc1ccc(-c2nonc2NC(=O)c2oc3cc(Br)ccc3c2C)cc1	HCMV inh inconclusive (no result: HCV inh)
CCC1N=C(SC)NC(C)=C1C(=O)c1ccccc1 (stereo not drawn)	HCMV inh -69, Lassa entry inh inconclusive
Cc1cc(-n2c(C)cc(C(=O)CSc3nnnn3-c3ccccc3)c2C)no1	HCV inh 8.9µM, Lassa entry inh inconclusive
COc1ccccc1N(CC(=O)Nc1cc(C)on1)S(=O)(=O)c1ccc(Cl)cc1	HCMV inh -69, MARV entry inh inconclusive, Lassa entry inh inconclusive
Cc1nn(Cc2ccc(Cl)cc2Cl)c(C)c1NC(=O)c1sc2ccccc2c1Cl	none
CC(C)(C)c1ccc(C2Sc3ccccc3NC3=C2C(=O)c2ccccc23)cc1 (stereo not drawn)	HCMV inh -104, FMDV inh inconclusive, Lassa entry inh inconclusive (no result: HCV inh, MARV entry inh)
CN1CCCN(c2cc(-c3ccc4ccccc4c3)nc3ccnn23)CC1	HCMV inh -91 (no result: HCV inh, MARV entry inh, Lassa entry inh)
COc1ccc(Cn2c(C)c(C)c(C#N)c2NC(=O)Nc2ccccc2)cc1	none
C#CCOc1ccc(/C=C2\SC(=S)N(Cc3cccnc3)C2=O)cc1	HCMV inh -73, MARV entry inh inconclusive
O=[N+]([O-])c1ccc(N/N=C/c2sc(N3CCOCC3)nc2-c2ccccc2)c(S(=O)(=O)Nc2ccc(Cl)cc2)c1	HCMV inh -88.3, HCV inh 2.51µM, FMDV inh inconclusive (no result: MARV entry inh, Lassa entry inh)
CCCC1=Nc2cc(C(=O)NCCCOCC)ccc2Sc2ccccc21	HCMV inh -82, HCV inh inconclusive, MARV entry inh 1.6µM
COc1ccc(CCNC(=O)C(=O)NCC(c2ccco2)S(=O)(=O)c2ccccc2)cc1OC (stereo not drawn)	FMDV inh inconclusive (no result: HCV inh, MARV entry inh)

Source: PubChem
